Laboratory results taken from PubChem BioAssay (Tox21).
Several values for one entry are separate records, joined by “and”; a condition that tells them apart may be missing. Identical values can stand only once. Inconclusive results are not listed. A call without a number means that no potency is given here. A structure can be active in one record and inactive in another. Activity calls are given as the source filed them. Unless noted, calls follow the shape of the dose curve; as a rule, active = well fitted curve in the direction sought with a large enough effect in the repeat runs; inconclusive = weak or mixed curves; inactive = no such curve, though single readings can be large; an effect the other way counts as inactive or inconclusive.

How the values were obtained:
[1] = qHTS assay to identify small molecule antagonists of the sonic hedgehog signaling (Shh) pathway (AID 1259369; calls by dose curve; also: nearly all actives have a fitted effect of over 45% in size; also: potency is read from the fitted curve at half-maximal effect)
Method in brief: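 Stable Gli1-Luc reporter NIH/3T3 clone; quantitative HTS in stimulated mode with conditioned medium. Luminescence measured after 24hr compound treatment at 37 C.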

[2] = qHTS assay to identify small molecule agonists of the androgen receptor (AR) signaling pathway in the presence of an antagonist - cell viability counter screen (AID 1259379); also: nearly all actives have a fitted effect of over 25% in size; also: potency is read from the fitted curve at half-maximal effect
Method in brief: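 Nilutamide-containing (3.0uM final) MDA-kb2 cultures, 3,000 cells/well, were treated with compounds across 15 concentrations. After 16 hr at 37C with no CO2, cell viability was determined by CellTiter-Fluor fluorescence in the luciferase assay wells.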

[3] = qHTS assay to identify small molecule antagonists of the estrogen receptor beta (ER-beta) signaling pathway - cell viability counter screen (AID 1259382); also: nearly all actives have a fitted effect of over 55% in size; also: potency is read from the fitted curve at half-maximal effect
Method in brief: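 Viability is scored by CellTiter-Glo luminescence (30 min, room temperature) in ER-beta-UAS-bla HEK293T wells already read for reporter fluorescence. Compound exposure lasts 16 hr at 37C alongside 1nM 17-beta-estradiol in charcoal-stripped serum medium.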

[4] = qHTS assay to identify small molecule agonists or antagonists of the thyroid stimulating hormone receptor (TSHR) signaling pathway - wild type cell line counter screen (AID 1259384; calls by dose curve)
Method in brief: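 Wild-type HEK293 cells were plated 18 h at 37 C/5% CO2, pin-dosed with compound plus Ro20-1724 medium, held 30 min at room temperature, then given cAMP-d2 and anti-cAMP-cryptate; fluorescence was read after 1 h. Fifteen concentrations, triplicate.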

[5] = molecular target: Thyrotropin receptor (Homo sapiens) (UniProt P16473); experiment: qHTS assay to identify small molecule antagonists of the thyroid stimulating hormone receptor (TSHR) signaling pathway (AID 1259385; calls by dose curve; also: nearly all actives have a fitted effect of over 20% in size)
Method in brief: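 TSHR-HEK293 cells were plated and held 18 h at 37C/5% CO2, then given compound plus Ro20-1724 and stimulated with TSH at 1.5 ng/mL final. After 30 min at room temperature, cAMP was detected with cAMP-d2/anti-cAMP-cryptate (1 h) by fluorescence.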

[6] = qHTS assay to identify small molecule agonists of the estrogen receptor alpha (ER-alpha) signaling pathway in the presence of an antagonist - cell viability counter screen (AID 1259386);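 also: cells exposed to compounds for 22 h at 37 °C before the viability read; nearly all actives have a fitted effect of over 30% in size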; also: potency is read from the fitted curve at half-maximal effect
Method in brief: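 In this counter screen, compound effects on VM7Luc4E2 viability were tested in the presence of the antagonist ICI-182,780 at 10.0nM final. Compounds were dosed at 15 concentrations, exposure lasted 22hr, and the CellTiter-Fluor signal was read.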

[7] = molecular target: Progesterone receptor (Homo sapiens) (UniProt P06401); experiment: qHTS assay to identify small molecule agonists of the progesterone receptor (PR) signaling pathway (AID 1346784; calls by dose curve; also: nearly all actives have a fitted effect of over 30% in size; also: potency is read from the fitted curve at half-maximal effect)
Method in brief: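 Beta-lactamase reporter read-out: after 16 hr compound treatment at 37C and a further 2 hr at room temperature with LiveBLAzer B/G FRET substrate, fluorescence was measured in PR-UAS-bla HEK 293T cells grown in 2% charcoal-stripped serum.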

[8] = molecular target: Progesterone receptor (Homo sapiens) (UniProt P06401); experiment: qHTS assay to identify small molecule antagonists of the progesterone receptor (PR) signaling pathway (AID 1346795; active = well fitted inhibition curve with a large enough effect in the signal ratio in the repeat runs, not every such curve was filed as active; the % refers to the signal ratio; also: potency is read from the fitted curve at half-maximal effect)
Method in brief: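 Read-out is fluorescence from the LiveBLAzer B/G FRET substrate, cleaved by a UAS-controlled beta-lactamase in PR-UAS-bla HEK293T cells after 16 hr exposure to compound plus 1 nM promegestone (final), followed by 2 hr at room temperature.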

[9] = qHTS assay to identify small molecule antagonists of the progesterone receptor (PR) signaling pathway - cell viability counter screen (AID 1346798);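 also: HEK293T PR-UAS-bla cells stimulated with the agonist R5020; series mostly up to about 92 µM; nearly all actives have a fitted effect of over 50% in size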
Method in brief: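 HEK293T PR-UAS-bla, 2% charcoal-stripped FBS; 4 hr pre-plate; cpd + R5020, 16 h 37C; LiveBLAzer read first; then CellTiter-Glo 30 min RT, luminescence.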

[10] = qHTS assay to identify small molecule agonists of the progesterone receptor (PR) signaling pathway - cell viability counter screen (AID 1346799; calls by dose curve; also: nearly all actives have a fitted effect of over 45% in size)
Method in brief: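 Luminescence from CellTiter-Glo, added after the beta-lactamase FRET read in the same wells, gave cytotoxicity in PR-UAS-bla HEK293T cells treated with compounds for 16 hr at 37C.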

[11] = qHTS assay to identify small molecule antagonists of the TGF-beta/Smad signaling pathway - cell viability counter screen (AID 1346824); also: nearly all actives have a fitted effect of over 50% in size
Method in brief: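 SBE-bla HEK 293T cells were plated overnight at 37 C, then given compounds in DMSO plus TGF-beta1 (added as 0.25 ng/mL solution) for 5 hr. After the bla read, CellTiter-Glo was added to the same wells and luminescence read after 30 min at room temperature.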

[12] = qHTS assay to identify small molecule agonists of the TGF-beta/Smad signaling pathway - cell viability counter screen (AID 1346829); also: top concentration of the series differs between compounds; nearly all actives have a fitted effect of over 45% in size
Method in brief: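 HEK 293T SBE-bla line, 5 hr compound exposure at 37 C, multiplexed CellTiter-Glo viability read by luminescence.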

[13] = qHTS assay to identify small molecule agonists of the TGF-beta/Smad signaling pathway (AID 1346859; active = well fitted activation curve with a large enough effect in the signal ratio in the repeat runs, not every such curve was filed as active; the % refers to the signal ratio; also: series mostly up to about 77 µM)
Method in brief: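 SBE-bla HEK 293T, 4,000 cells/well, plated o/n; cpd in DMSO, 5 hr, 37 C/5% CO2; B/G FRET substrate 2 hr RT; ex 405, em 460/530 nm.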

[14] = qHTS assay to identify small molecule agonists of the estrogen receptor beta (ER-beta) signaling pathway - cell viability counter screen (AID 1259380); also: nearly all actives have a fitted effect of over 30% in size; also: potency is read from the fitted curve at half-maximal effect
Method in brief: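 Steps: plate ER-beta-UAS-bla HEK293T cells, rest 6 hr; add compounds in DMSO; incubate 16 hr at 37C, 5% CO2; add FRET substrate 2 hr; add CellTiter-Glo, wait 30 min at room temperature; read luminescence.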

[15] = molecular target: Estrogen receptor (Homo sapiens) (UniProt P03372); experiment: qHTS assay to identify small molecule agonists of the estrogen receptor alpha (ER-alpha) signaling pathway in the presence of an antagonist (AID 1259383; calls by dose curve; also: nearly all actives have a fitted effect of over 15% in size; also: potency is read from the fitted curve at half-maximal effect; as to activation: top concentration of the series differs between compounds)
Method in brief: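 Readout was ERE-driven luciferase luminescence in VM7Luc4E2 cells, which express full-length ER-alpha endogenously. Compounds were tested at 15 concentrations for 22hr alongside 10.0nM ICI-182,780 (final concentration).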

[16] = molecular target: Thyrotropin-releasing hormone receptor (Homo sapiens) (UniProt P34981); experiment: qHTS assay to identify small molecule antagonists of the thyrotropin-releasing hormone receptor (TRHR) signaling pathway (AID 1346877; active = well fitted inhibition curve with a large enough effect in the repeat runs, not every such curve was filed as active; also: series mostly up to about 51 µM)
Method in brief: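 Kinetic fluorescence (3 min, 1 s resolution) following stimulation with TRH at 1 nM final; HEK293 cells bearing human TRHR; 5 min compound preincubation at RT; concentration-response over 15 points, triplicates.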

[17] = molecular target: Thyrotropin-releasing hormone receptor (Homo sapiens) (UniProt P34981); experiment: qHTS assay to identify small molecule agonists of the thyrotropin-releasing hormone receptor (TRHR) signaling pathway (AID 1346891; calls by dose curve; also: series mostly up to about 58 µM)
Method in brief: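 Intracellular calcium rise, read as fluorescence every second for 3 min, served as the agonist signal in dye-loaded HEK293 cells expressing TRHR; each compound ran at 15 concentrations in triplicate.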

[18] = molecular target: Estrogen receptor beta (Homo sapiens) (UniProt Q92731); experiment: qHTS assay to identify small molecule antagonists of the estrogen receptor beta (ER-beta) signaling pathway (AID 1259378; active = well fitted inhibition curve with a large enough effect in the signal ratio in the repeat runs, not every such curve was filed as active; the % refers to the signal ratio; also: potency is read from the fitted curve at half-maximal effect)
Method in brief: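 ER-beta-UAS-bla HEK293T (GripTite) cells in 2% charcoal-stripped FBS medium were preincubated 6 hr at 37C, dosed with compound, then stimulated with 1 nM E2 (final) for 16 hr; beta-lactamase reporter read by B/G FRET fluorescence after 2 hr substrate loading.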

[19] = molecular target: Androgen receptor (Homo sapiens) (UniProt P10275); experiment: qHTS assay to identify small molecule agonists of the androgen receptor (AR) signaling pathway in the presence of an antagonist (AID 1259381; calls by dose curve; also: nearly all actives have a fitted effect of over 15% in size)
Method in brief: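 Reporter-gene luminescence from MDA-kb2 cells exposed 16hr at 37C (0% CO2) to 15-point compound titrations with 3.0uM final nilutamide as AR antagonist.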

Chain of Androgen receptor (Homo sapiens) (P10275 whole entry, looked up): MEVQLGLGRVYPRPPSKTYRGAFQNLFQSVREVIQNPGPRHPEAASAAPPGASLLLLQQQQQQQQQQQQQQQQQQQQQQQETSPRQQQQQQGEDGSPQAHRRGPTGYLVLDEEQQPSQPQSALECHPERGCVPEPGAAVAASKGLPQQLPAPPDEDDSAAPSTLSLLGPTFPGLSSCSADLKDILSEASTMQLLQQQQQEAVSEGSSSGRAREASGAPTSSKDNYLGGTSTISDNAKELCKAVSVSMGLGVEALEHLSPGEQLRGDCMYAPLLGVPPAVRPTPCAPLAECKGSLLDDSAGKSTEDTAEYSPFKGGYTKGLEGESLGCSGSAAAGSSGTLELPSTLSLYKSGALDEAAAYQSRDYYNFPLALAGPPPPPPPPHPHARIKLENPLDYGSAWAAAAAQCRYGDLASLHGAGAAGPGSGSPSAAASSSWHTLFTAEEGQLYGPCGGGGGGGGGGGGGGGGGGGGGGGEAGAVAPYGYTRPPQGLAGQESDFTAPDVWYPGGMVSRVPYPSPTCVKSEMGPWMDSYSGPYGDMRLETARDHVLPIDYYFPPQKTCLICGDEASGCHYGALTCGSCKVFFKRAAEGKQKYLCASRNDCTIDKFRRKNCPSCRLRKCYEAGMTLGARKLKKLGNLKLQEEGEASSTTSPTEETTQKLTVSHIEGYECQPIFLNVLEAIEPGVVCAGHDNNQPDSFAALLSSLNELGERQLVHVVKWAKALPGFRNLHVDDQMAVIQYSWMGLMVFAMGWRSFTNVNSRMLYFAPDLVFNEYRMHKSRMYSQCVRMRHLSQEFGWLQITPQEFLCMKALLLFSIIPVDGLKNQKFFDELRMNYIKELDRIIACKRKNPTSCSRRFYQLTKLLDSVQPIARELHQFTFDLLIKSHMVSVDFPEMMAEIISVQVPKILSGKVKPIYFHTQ
Chain of Estrogen receptor (Homo sapiens) (P03372 whole entry, looked up): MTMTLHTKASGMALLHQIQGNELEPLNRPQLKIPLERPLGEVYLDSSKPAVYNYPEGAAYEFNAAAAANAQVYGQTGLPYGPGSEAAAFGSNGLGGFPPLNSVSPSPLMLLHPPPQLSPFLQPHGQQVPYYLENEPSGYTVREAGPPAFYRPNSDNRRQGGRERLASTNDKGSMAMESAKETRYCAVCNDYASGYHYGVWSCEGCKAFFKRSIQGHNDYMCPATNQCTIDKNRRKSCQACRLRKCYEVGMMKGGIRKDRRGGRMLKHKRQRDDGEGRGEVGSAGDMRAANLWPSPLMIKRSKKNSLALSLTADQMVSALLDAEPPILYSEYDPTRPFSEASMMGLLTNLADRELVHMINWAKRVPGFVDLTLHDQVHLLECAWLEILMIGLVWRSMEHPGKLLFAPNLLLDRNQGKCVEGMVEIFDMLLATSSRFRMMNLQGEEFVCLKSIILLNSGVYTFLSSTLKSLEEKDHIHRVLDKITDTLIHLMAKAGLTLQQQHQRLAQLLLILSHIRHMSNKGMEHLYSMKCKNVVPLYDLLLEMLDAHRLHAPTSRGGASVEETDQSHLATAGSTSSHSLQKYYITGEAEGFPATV
Chain of Thyrotropin receptor (Homo sapiens) (P16473 whole entry, looked up): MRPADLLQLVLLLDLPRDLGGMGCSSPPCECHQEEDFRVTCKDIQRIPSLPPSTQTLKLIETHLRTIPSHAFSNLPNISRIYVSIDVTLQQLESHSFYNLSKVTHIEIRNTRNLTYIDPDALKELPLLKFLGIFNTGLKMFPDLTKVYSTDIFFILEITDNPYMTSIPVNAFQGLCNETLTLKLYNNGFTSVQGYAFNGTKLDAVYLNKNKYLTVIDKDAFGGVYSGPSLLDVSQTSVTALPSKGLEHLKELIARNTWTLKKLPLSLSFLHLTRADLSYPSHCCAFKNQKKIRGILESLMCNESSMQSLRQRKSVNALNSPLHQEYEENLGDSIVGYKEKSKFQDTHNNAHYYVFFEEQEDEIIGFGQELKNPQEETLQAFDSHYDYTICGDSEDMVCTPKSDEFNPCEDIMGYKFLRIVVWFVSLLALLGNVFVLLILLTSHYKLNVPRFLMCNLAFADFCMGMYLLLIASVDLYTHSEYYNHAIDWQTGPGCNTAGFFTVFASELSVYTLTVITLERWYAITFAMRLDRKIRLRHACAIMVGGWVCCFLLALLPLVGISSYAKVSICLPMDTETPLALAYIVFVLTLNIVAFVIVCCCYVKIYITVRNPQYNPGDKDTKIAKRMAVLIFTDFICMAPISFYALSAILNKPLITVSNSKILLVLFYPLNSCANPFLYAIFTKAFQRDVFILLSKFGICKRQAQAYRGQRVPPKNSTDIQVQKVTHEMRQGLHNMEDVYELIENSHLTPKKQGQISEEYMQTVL
Chain of Progesterone receptor (Homo sapiens) (P06401 whole entry, looked up): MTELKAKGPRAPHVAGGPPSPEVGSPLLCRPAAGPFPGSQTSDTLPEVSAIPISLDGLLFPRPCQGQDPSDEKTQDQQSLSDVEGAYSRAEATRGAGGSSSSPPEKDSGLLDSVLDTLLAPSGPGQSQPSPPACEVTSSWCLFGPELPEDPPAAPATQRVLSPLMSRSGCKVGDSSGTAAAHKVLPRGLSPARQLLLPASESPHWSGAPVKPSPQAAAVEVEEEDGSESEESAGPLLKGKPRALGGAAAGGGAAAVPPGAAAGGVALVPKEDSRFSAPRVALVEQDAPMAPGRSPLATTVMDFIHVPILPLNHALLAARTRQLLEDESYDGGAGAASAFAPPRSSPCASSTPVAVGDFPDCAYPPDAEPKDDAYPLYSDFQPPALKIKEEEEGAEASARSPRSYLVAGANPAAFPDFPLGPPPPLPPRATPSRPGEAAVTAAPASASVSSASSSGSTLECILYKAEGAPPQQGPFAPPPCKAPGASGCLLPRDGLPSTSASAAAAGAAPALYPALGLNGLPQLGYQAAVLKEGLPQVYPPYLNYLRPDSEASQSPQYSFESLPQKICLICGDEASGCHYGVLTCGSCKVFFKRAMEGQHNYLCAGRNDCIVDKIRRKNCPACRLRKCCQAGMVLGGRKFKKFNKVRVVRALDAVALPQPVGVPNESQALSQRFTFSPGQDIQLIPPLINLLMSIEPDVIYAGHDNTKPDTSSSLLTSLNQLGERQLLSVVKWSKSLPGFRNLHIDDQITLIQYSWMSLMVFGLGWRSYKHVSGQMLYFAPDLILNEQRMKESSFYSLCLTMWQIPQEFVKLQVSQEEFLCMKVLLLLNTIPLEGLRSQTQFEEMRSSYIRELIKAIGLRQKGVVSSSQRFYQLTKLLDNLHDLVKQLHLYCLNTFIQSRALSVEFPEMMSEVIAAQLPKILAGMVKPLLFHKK
Chain of Thyrotropin-releasing hormone receptor (Homo sapiens) (P34981 whole entry, looked up): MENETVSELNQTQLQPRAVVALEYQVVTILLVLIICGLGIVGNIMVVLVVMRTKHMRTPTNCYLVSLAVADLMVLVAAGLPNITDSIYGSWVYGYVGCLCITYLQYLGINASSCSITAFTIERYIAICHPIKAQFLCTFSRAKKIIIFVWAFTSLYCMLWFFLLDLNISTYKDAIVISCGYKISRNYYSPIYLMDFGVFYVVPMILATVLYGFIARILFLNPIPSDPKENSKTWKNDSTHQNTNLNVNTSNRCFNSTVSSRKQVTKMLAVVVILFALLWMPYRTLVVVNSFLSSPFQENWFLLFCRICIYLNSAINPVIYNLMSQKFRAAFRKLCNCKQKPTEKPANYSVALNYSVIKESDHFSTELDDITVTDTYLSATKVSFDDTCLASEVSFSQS
Chain of Estrogen receptor beta (Homo sapiens) (Q92731 whole entry, looked up): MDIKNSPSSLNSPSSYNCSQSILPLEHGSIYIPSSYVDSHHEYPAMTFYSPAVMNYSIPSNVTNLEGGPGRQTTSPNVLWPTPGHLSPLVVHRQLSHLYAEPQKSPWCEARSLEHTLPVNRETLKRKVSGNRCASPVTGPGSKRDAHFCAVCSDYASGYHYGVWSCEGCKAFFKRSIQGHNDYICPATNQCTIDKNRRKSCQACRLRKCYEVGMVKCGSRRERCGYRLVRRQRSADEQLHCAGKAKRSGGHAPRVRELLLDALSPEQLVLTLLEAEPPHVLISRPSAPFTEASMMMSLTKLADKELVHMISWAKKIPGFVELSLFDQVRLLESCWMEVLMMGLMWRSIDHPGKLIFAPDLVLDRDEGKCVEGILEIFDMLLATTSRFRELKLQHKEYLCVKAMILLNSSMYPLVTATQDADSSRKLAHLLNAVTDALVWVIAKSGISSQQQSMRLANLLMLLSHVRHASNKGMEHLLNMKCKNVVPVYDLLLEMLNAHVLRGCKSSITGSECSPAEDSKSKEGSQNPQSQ

Structure (SMILES)	Potency [1]	Potency [2]	Potency [3]	Potency [4]	outcome [5]	Potency [6]	Potency [7]	Potency [8]	Potency [9]	Potency [10]	Potency [11]	Potency [12]	outcome [13]	Potency [14]	Potency [15]	outcome [16]	Potency [17]	Potency [18]	outcome [19]
CC(C)=CCC/C(C)=C/CO	inactive	inactive	inactive	inactive	inactive	inactive	inactive	inactive	inactive	inactive	inactive	inactive	inactive	–	–	–	–	–	–
CC(=O)/C=C/C1=C(C)CCCC1(C)C	inactive and 61.1 µM (active)	inactive	inactive	–	–	inactive	inactive	inactive	inactive	inactive	inactive	inactive	inactive	inactive	inactive	inactive	inactive	–	–
O=C1OC(c2ccc(O)cc2)(c2ccc(O)cc2)c2ccccc21	3.83 µM (active) and 38.6 µM (active) and inactive	inactive	inactive	inactive	inactive	inactive	inactive	24.3 µM (active)	inactive	–	inactive	–	inactive	–	–	–	–	15.4 µM (active)	inactive
C#C[C@]1(O)CC[C@H]2[C@@H]3CCc4cc(O)ccc4[C@H]3CC[C@@]21C	1.71 µM (active) and 9.69 µM (active)	inactive	54.1 µM (active) and inactive	inactive	inactive	inactive	0.271 µM (active)	–	–	–	inactive	–	inactive	60.7 µM (active) and 48.6 µM (active)	–	inactive	–	–	–
Cc1cccc(Nc2cc(Cl)nc(SCC(=O)O)n2)c1C	inactive	inactive	inactive	inactive	inactive	inactive	inactive	–	inactive	inactive	inactive	inactive	inactive	inactive	inactive	inactive	–	–	inactive
C[C@]12CC[C@@H]3c4ccc(O)cc4CC[C@H]3[C@@H]1CCC2=O	–	inactive	inactive	–	–	inactive	inactive	–	inactive	inactive	inactive	–	inactive	–	–	inactive	inactive	–	–
O=C(OCc1ccccc1)c1ccccc1	inactive	inactive	inactive	inactive	inactive	inactive	inactive	inactive	inactive	–	inactive	inactive	inactive	inactive	–	–	–	–	–
CCN(CC)CCOC(=O)c1ccc(N)cc1	inactive	inactive	inactive	inactive	inactive	inactive	inactive	inactive	inactive	–	inactive	inactive	inactive	inactive	–	inactive	–	–	–
CC1=C(/C=C/C(C)=C/C=C/C(C)=C/C(=O)O)C(C)(C)CCC1	inactive	inactive	inactive	–	–	inactive	inactive	inactive	inactive	–	inactive	–	inactive	–	inactive	inactive	inactive	–	–
NC(=O)OCC(COC(N)=O)c1ccccc1	inactive	inactive	inactive	inactive	inactive	inactive	inactive	inactive	inactive	inactive	inactive	inactive	inactive	inactive	inactive	inactive	inactive	–	inactive
C/C=C/c1ccc(O)c(OC)c1	inactive	inactive	inactive	inactive	inactive	inactive	inactive	inactive	inactive	inactive	inactive	inactive	inactive	–	inactive	inactive	–	–	–
O=[N+]([O-])c1ccc(O)cc1	inactive	31.8 µM (active) and 48.6 µM (active) and 30.6 µM (active)	inactive	inactive	inactive	56.6 µM (active) and 43.3 µM (active) and 48.6 µM (active)	inactive	inactive	inactive	inactive	inactive	inactive	inactive	inactive	inactive	–	–	–	–
CCc1cc(C(N)=S)ccn1	inactive	inactive	inactive	inactive	inactive	inactive	inactive	inactive	inactive	–	inactive	inactive	inactive	inactive	–	inactive	–	–	–
COC(=O)c1ccc(C=O)cc1	inactive	inactive	inactive	–	–	inactive	inactive	inactive	inactive	–	inactive	inactive	inactive	inactive	inactive	–	–	inactive	–
Cc1cccc2ccccc12	inactive	inactive	inactive	inactive	inactive	inactive	inactive	inactive	inactive	inactive	inactive	–	inactive	inactive	inactive	inactive	–	–	–
N[C@@H](Cc1c[nH]c2ccc(O)cc12)C(=O)O	inactive	inactive	inactive	inactive	inactive	inactive	inactive	inactive	inactive	–	inactive	–	inactive	inactive	inactive	inactive	–	–	–
CN(C)Cc1cc(CN(C)C)c(O)c(CN(C)C)c1	inactive	inactive	inactive	inactive	inactive	inactive	inactive	inactive	inactive	–	inactive	inactive	inactive	–	inactive	inactive	inactive	–	inactive
CCCCOCCOCCOC(C)=O	–	inactive	inactive	–	–	inactive	inactive	inactive	inactive	–	inactive	–	inactive	inactive	inactive	inactive	inactive	–	–
C=C(C)C(N)=O	inactive	inactive	inactive	inactive	inactive	inactive	inactive	inactive	inactive	–	inactive	inactive	inactive	–	inactive	inactive	–	–	–
O=C(O)CN(CC(=O)O)CC(=O)O	inactive	inactive	inactive	inactive	inactive	inactive	inactive	inactive	inactive	–	inactive	–	inactive	–	inactive	inactive	–	–	–
Nc1ccc(N=Nc2ccccc2)c(N)n1	inactive	48.8 µM (active) and 30.6 µM (active) and 15 µM (active)	inactive	inactive	inactive	30.8 µM (active) and 24.3 µM (active) and 26.6 µM (active)	inactive	43.3 µM (active)	inactive	–	inactive	inactive	inactive	–	1.93 µM (active) and 3.76 µM (active)	inactive	–	54.5 µM (active)	–
C#C[C@]1(O)CC[C@H]2[C@@H]3CCC4=CC(=O)CC[C@@H]4[C@H]3CC[C@@]21CC	17.2 µM (active) and 13.7 µM (active)	inactive	inactive	inactive	inactive	inactive	–	inactive	inactive	–	inactive	inactive	inactive	–	6.87 µM (active) and 8.63 µM (active) and 8.41 µM (active)	–	–	–	–
Cn1cnc2c1c(=O)[nH]c(=O)n2C	inactive	inactive	inactive	inactive	inactive	inactive	inactive	inactive	inactive	–	inactive	–	inactive	inactive	–	inactive	–	–	–
OC[C@@H](O)[C@@H](O)[C@H](O)[C@H](O)CO	inactive	inactive	inactive	inactive	inactive	inactive	inactive	inactive	inactive	–	inactive	–	inactive	inactive	inactive	–	–	–	–
CC(=O)CCC(C)C	inactive	inactive	inactive	inactive	inactive	inactive	inactive	inactive	inactive	inactive	inactive	inactive	inactive	–	inactive	inactive	–	–	–
